Results from the supplement of paper PMC6555819.

How the values were obtained:
Test in all cases: PBM binding z-score (relative to random genomic background probes); higher = stronger binding; sequences stand for … in GC…GCGATTGACAGCGTAGAATGAAGG
[1] = test system: PPARg:RXRa DBDmut IVT, anti-RXR (DBD mutation: RXRa K156A/R161A, NR concentration 270 nM, RXRa partner concentration 90 nM)
Procedure, shortened: (§1)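 Regression normalization was applied to scanned fluorescence from custom Agilent 4×180K protein-binding microarrays. Before scanning, arrays were incubated 1 h with ligand-free nuclear receptor dimers, and binding was detected with antibodies against each partner (one per run). Binding z-scores use the random background probes as reference.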

[2] = test system: PPARg:RXRa IVT, anti-PPARg (NR concentration 270 nM, RXRa partner concentration 90 nM)
Procedure, shortened: as §1

[3] = test system: PPARg DBDmut:RXRa IVT, anti-PPARg (DBD mutation: PPARg1 K132A/R137A, NR concentration 270 nM, RXRa partner concentration 90 nM)
Procedure, shortened: as §1

[4] = test system: PPARg DBDmut IVT, anti-PPARg (DBD mutation: PPARg1 K132A/R137A, NR concentration 270 nM)
Procedure, shortened: as §1

[5] = test system: PPARg homodimer (NR concentration 180 nM)
Procedure, shortened: as §1

[6] = test system: PXR:RXRa (NR concentration 270 nM, RXRa partner concentration 90 nM)
Procedure, shortened: as §1

[7] = test system: PXR homodimer (NR concentration 270 nM)
Procedure, shortened: as §1

[8] = test system: RARa:RXR (NR concentration 270 nM, RXRa partner concentration 90 nM)
Procedure, shortened: as §1

[9] = test system: RARa homodimer (NR concentration 270 nM)
Procedure, shortened: as §1

[10] = test system: RARb:RXRa (NR concentration 270 nM, RXRa partner concentration 90 nM)
Procedure, shortened: as §1

[11] = test system: RARb homodimer (NR concentration 270 nM)
Procedure, shortened: as §1

[12] = test system: RARg:RXRa (NR concentration 270 nM, RXRa partner concentration 90 nM)
Procedure, shortened: as §1

[13] = test system: RARg homodimer (NR concentration 270 nM)
Procedure, shortened: as §1

[14] = test system: RXRa DBDmut IVT, anti-RXR (DBD mutation: RXRa K156A/R161A, NR concentration 90 nM)
Procedure, shortened: as §1

[15] = test system: RXRa homodimer (NR concentration 180 nM)
Procedure, shortened: as §1

[16] = test system: THRa:RXRa (NR concentration 90 nM, RXRa partner concentration 90 nM)
Procedure, shortened: as §1

[17] = test system: THRa homodimer (NR concentration 90 nM)
Procedure, shortened: as §1

[18] = test system: VDR homodimer (NR concentration 270 nM)
Procedure, shortened: as §1

Row | Sequence | PBM binding z-score [1] | PBM binding z-score [2] | PBM binding z-score [3] | PBM binding z-score [4] | PBM binding z-score [5] | PBM binding z-score [6] | PBM binding z-score [7] | PBM binding z-score [8] | PBM binding z-score [9] | PBM binding z-score [10] | PBM binding z-score [11] | PBM binding z-score [12] | PBM binding z-score [13] | PBM binding z-score [14] | PBM binding z-score [15] | PBM binding z-score [16] | PBM binding z-score [17] | PBM binding z-score [18]
1 | CCTAGCAGGCTAGGGTCACTCAAGCATTTCGCTT | 0.26 | 0.393 | -1.9 | -1.59 | 1.58 | 3.3 | -0.41 | 4.27 | -0.0687 | 2.89 | 2.67 | 3.35 | 2.35 | 0.61 | 3.65 | 3.64 | 1.81 | 1.07
2 | TCATATAGGTAAACAGGTGAAAGGCCGTAAGTTA | 4.71 | 4.59 | 1.06 | 1.36 | 1.42 | 0.956 | 0.656 | 1.37 | 1.25 | 0.989 | 1.29 | 0.793 | 0.375 | 1.61 | 1.2 | 0.682 | 0.262 | 0.499
3 | GCTCGGAGGACATGGTCAGAGCTTTGTCCGTAGA | -0.304 | -0.659 | -2.23 | -2.05 | -2.26 | -0.77 | -0.911 | -0.833 | -1.56 | 0.679 | 0.143 | -0.271 | 0.158 | -0.383 | -0.444 | 0.524 | -0.306 | -0.849
4 | ACAGACAGGTGAGCGAAGGTAACTCAGCTGGACG | 0.465 | 0.783 | 0.567 | -0.608 | -0.706 | -0.51 | -0.963 | 0.056 | -0.65 | 0.608 | 0.0254 | 0.199 | 0.463 | -0.651 | 0.258 | 1.74 | -0.377 | -0.771
5 | AATACAGGGTCATCATAGGCCAGAGTACGCACAG | 2.62 | 3.98 | 1.5 | 0.916 | 1.8 | 4.42 | 1.01 | 4.65 | 1.25 | 4.25 | 3.57 | 5.66 | 5.42 | 3.54 | 6.89 | 4.39 | 1.78 | 3.46
6 | TTGAGTAGGTTAGTCGGGGCATTCAGCCAACATA | 3.52 | 3.36 | 0.385 | 0.257 | 0.88 | 0.618 | 0.715 | 0.545 | 0.987 | 0.733 | 0.969 | 0.218 | 0.145 | 0.265 | 0.0452 | 1.43 | 0.699 | 1.25
7 | CCTTACGAGTCAAGGTTATAGCACGGGTGGTACG | -0.121 | 0.156 | -0.0742 | -0.146 | 1.14 | 0.823 | 0.506 | 0.888 | 0.784 | 1.07 | 1.07 | 0.83 | 0.637 | 0.174 | 1.07 | 1.58 | 0.715 | 0.529
8 | ATCTCTAGGTAACCAAGTTCAGGGAATGCCGAAC | 3.23 | 2.89 | 0.704 | 1.55 | 0.857 | 2.04 | 1.49 | 0.735 | 0.329 | 1.15 | 1.55 | 0.828 | 0.852 | 0.481 | 0.745 | 1.69 | 0.87 | 2.84
9 | ATATGTAGGTTAAGGGTCATCCAGGTTGGTTCGC | 7.61 | 8.22 | 4.43 | 2.04 | 4.33 | 5.87 | 2.5 | 6.77 | 2.63 | 3.99 | 4.18 | 5.45 | 4.39 | 1.99 | 6.92 | 3.69 | 1.82 | 3.82
10 | CCGACTGGGGCAAGGTTGCCATAACGCACAGCCA | 2.66 | 2.53 | -0.344 | -1.02 | 0.0482 | -0.535 | -0.379 | -0.46 | -0.394 | 0.641 | 0.376 | 0.327 | 0.556 | -0.586 | 0.107 | 0.0473 | -0.389 | -0.526
11 | GCTTACGGGTCAAACGTTATAGCATGAATAGAAT | 4.87 | 4.1 | 1.95 | 1.38 | 1.25 | 3.37 | -0.15 | 4.41 | 0.0211 | 3.76 | 2.24 | 4.8 | 4.42 | 2.47 | 5.6 | 2.24 | -0.707 | 1.11
12 | CCTAGAAGGCCAGGGTCACTCAAGCATTTCGCTT | 0.376 | 0.709 | -1.14 | -1.39 | 1.89 | 2.81 | 0.284 | 3.21 | 1.23 | 3.06 | 3.02 | 3.47 | 3.15 | 0.637 | 3.9 | 2.96 | 1.16 | 2.13
13 | GCTTACGGGTAAAAGGTTATAGCATGAATAGAAT | 1.1 | 3.12 | 0.792 | 0.799 | 1.62 | 2.36 | 0.623 | 3.75 | 0.86 | 1.98 | 1.59 | 2.68 | 1.35 | 0.423 | 3.38 | 1.64 | -0.0699 | 0.48
14 | CTACCAAGGTGAACAAGGTCCTTGATTACTATTC | 2.33 | 2.45 | 0.391 | -0.0815 | 0.182 | 0.728 | 0.218 | 0.944 | -0.035 | 1.64 | 1.02 | 0.733 | 0.947 | 0.723 | 0.86 | 2.29 | 1.03 | 0.358
15 | ATCGAAAGGTCGTGAGGTGAGTATGCAGAAAGGC | 0.289 | 2.19 | 1.46 | 1.35 | 1.5 | 2.98 | -0.0975 | 4.43 | 0.592 | 4.01 | 3.26 | 4.63 | 4.17 | 1.02 | 5.27 | 3.56 | 1.71 | 0.782
